KB-3-1 tox = KB-3-1 parental cell cytotoxicity; KB-3-1 viability, CellTiter-Glo ATP luminescence, 72 h; Potency, µM (highest dose often 46.1 µM), most hits filed as cytotoxic; actives 1.4% (n = 400,000); note: nearly all actives have a fitted effect of over 60% in size
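Viability of parental KB-3-1 cells, measured by CellTiter-Glo luminescence, followed a 72 h incubation at 37 °C with pinned compounds in phenol-red-free DMEM containing 10% FBS.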
HT1080 IDH1KD tx = kills HT-1080 cells with IDH1 knockdown; actives 2% (n = 360,000); AID 686971; Potency, µM (doses to about 46.1 µM), hits mostly cytotoxic; HT-1080 IDH1 knockdown viability, ATP luminescence, 48 h
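Assay cells: HT-1080 with IDH1 knockdown, 750 per well, RPMI/5% FBS. Exposure: 48 h at 37 °C following 2 h pre-incubation. Read: CellTiter-Glo luminescence; fitted concentration-response, curve class assigned.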
ATXN2 expr inh = reduces ATXN2 reporter expression in HEK-293 cells | HEK-293 ATXN2-luciferase reporter, luminescence, 24 h | Potency, µM (titrated, usually from 57 µM), usual class: inhibitors | actives 0.72% (n = 360,000); note: nearly all actives have a fitted effect of over 55% in size
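ATXN2-luciferase reporter cells (luciferase flanked by upstream and downstream ATXN2 gene portions) were treated 24 h at 37 °C with compounds at up to 57 uM. SteadyGlo luminescence gave expression; GF-AFC fluorescence gave viability.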
HT1080NT lethal = kills 2HG-producing HT-1080-NT fibrosarcoma cells; Potency, µM (doses to about 46.1 µM), actives largely listed as cytotoxic; HT-1080-NT fibrosarcoma viability, CellTiter-Glo ATP luminescence, 48 h; AID 686970; actives 1.6% (n = 360,000);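 note: NT is the 2HG producing partner of a matched IDH1 knockdown line; nearly all actives have a fitted effect of over 55% in size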
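Viability by CellTiter-Glo luminescence after 48 h compound exposure at 37C of HT-1080-NT cells (750/well, RPMI, 5% FBS). % activity scaled between DMSO wells and medium-only wells, then curve-fitted and categorized by curve class.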
KB-V1 MDR tox = kills drug-selected multidrug resistant KB-V1 cells | KB-V1 MDR cells viability, CellTiter-Glo, 72 h | Potency, µM (titrated, usually from 46.1 µM), hits mostly cytotoxic | actives 3.4% (n = 400,000); note: nearly all actives have a fitted effect of over 60% in size
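Potencies derive from concentration-effect curves fitted to normalized luminescence (CellTiter-Glo) of KB-V1 cells treated for 72 h at 37 degrees C in phenol-red-free DMEM containing 10% FBS.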
ATXN viability = cell viability loss in ATXN counter-screen; Potency, µM (series often up to 56.7 µM), actives largely listed as cytotoxic; actives 0.49% (n = 400,000); S2 cells (HEK-293 line with an ATXN2-luciferase reporter) viability, CellTiter-Fluor protease fluorescence, 24 h; note: nearly all actives have a fitted effect of over 40% in size
Large screens that a line does not name were inactive; ! = not active in a repeat. In the library only some 6.2% were active in any assay of this set; here they are far more common. Calls come from the whole dose curve; as a rule, active = well fitted curve in the direction sought with a large enough effect; inconclusive = small, poorly fitted or top-dose-only effect, or another doubt; inactive = no such curve, though single readings can be large; an effect the other way counts as inactive or inconclusive.

Cc1ccc(C(=O)Nc2cc(-c3nc4ncccc4o3)ccc2C)c(C)c1	ATXN viability inconclusive (no result: HT1080 IDH1KD tx, HT1080NT lethal)
CCCn1nc([N+](=O)[O-])c(C(C#N)c2nc3ccccc3o2)c(Cl)c1=O (stereo unspecified)	HT1080 IDH1KD tx inconclusive, HT1080NT lethal inconclusive
O=C(Nc1ccccc1F)c1coc(=O)c(Br)c1	ATXN viability inconclusive
Cc1ccccc1CC1(CO)CCCN(C(=O)c2ccoc2)C1 (stereo unspecified)	none (no result: ATXN2 expr inh)
O=C(CSc1ncc(-c2ccccc2)nn1)NCc1ccco1	ATXN viability inconclusive
COc1ccc(C2CC(=O)C=C(NCc3ccccc3)C2)cc1 (stereo unspecified)	KB-3-1 tox inconclusive, HT1080 IDH1KD tx 18.4µM, HT1080NT lethal 23.1µM, KB-V1 MDR tox inconclusive
c1coc(CNc2c3c(nc4ncnn24)CCCC3)c1	ATXN viability inconclusive
Cc1ccc(Sc2cc(C(=O)NCCN(C)C)c3ccccc3n2)cc1	HT1080NT lethal inconclusive (no result: ATXN2 expr inh)
COc1cccc(/C=N/NC(=O)c2ccc([N+](=O)[O-])cc2Cl)c1O	HT1080 IDH1KD tx inconclusive, ATXN2 expr inh inconclusive, HT1080NT lethal inconclusive, KB-V1 MDR tox 9.2µM
COc1ccc(NC(=O)CN2c3cccc4cccc(c34)S2(=O)=O)cc1	none
O=C(N/N=C/c1cccc([N+](=O)[O-])c1)c1cccc(Br)c1	none
COc1cc(/C=C(/C#N)c2ccccc2)ccc1Oc1ccc([N+](=O)[O-])cn1	HT1080NT lethal inconclusive, KB-V1 MDR tox 18µM
CCNC(=O)C1(C)CCCN(C(=O)c2csc3ccccc23)C1 (stereo unspecified)	none
Fc1c(F)c(F)c(N/N=C/c2c[nH]c3ccccc23)c(F)c1F	KB-3-1 tox inconclusive, ATXN viability inconclusive
Cc1ccc(-c2nc(N3CCOCC3)sc2C(=O)N2CCCCC2)cc1	KB-V1 MDR tox 18µM
CCOc1ccccc1N=C1SCC(C)N1C(=O)C1CCN(c2ncnc3sc(C)c(C)c23)CC1 (stereo unspecified)	KB-V1 MDR tox inconclusive
O=[N+]([O-])c1ccc(Sc2ccncn2)c([N+](=O)[O-])c1	KB-3-1 tox 12µM, HT1080 IDH1KD tx 15µM, HT1080NT lethal 18µM, KB-V1 MDR tox inconclusive (no result: ATXN2 expr inh, ATXN viability)
CCOC(=O)c1c(NC(=O)CSc2nc3ccccc3o2)sc(C)c1C	none
CC(C)c1nc(SCC(=O)N2CCCC2)c2ccccc2n1	KB-V1 MDR tox 20.6µM
Cc1ccccc1NCc1ccc(O)c2ncccc12	HT1080 IDH1KD tx 0.71µM, ATXN2 expr inh inconclusive, HT1080NT lethal 3.2µM, KB-V1 MDR tox inconclusive
COc1ccc2nc(NC3=NC(c4ccccc4)CC(=O)N3)nc(C)c2c1 (stereo unspecified)	HT1080 IDH1KD tx 18.4µM, HT1080NT lethal inconclusive
O=c1c2ccccc2nc(/C=C/c2cccc([N+](=O)[O-])c2)n1CCCO	HT1080 IDH1KD tx inconclusive
ClCc1nc2ccccc2c2ccccc12	KB-3-1 tox inconclusive, HT1080 IDH1KD tx 18.4µM, HT1080NT lethal 5.8µM, KB-V1 MDR tox inconclusive, ATXN viability inconclusive
O=C(NCCN1CCC(n2c(=O)[nH]c3ccccc32)CC1)c1ccc(Cl)c(Cl)c1	KB-3-1 tox inconclusive, HT1080 IDH1KD tx inconclusive, ATXN2 expr inh 18µM, HT1080NT lethal 21µM, KB-V1 MDR tox 21µM, ATXN viability inconclusive
CCn1c(SCC(=O)NCCc2ccccc2)nnc1-c1cccs1	KB-V1 MDR tox 21µM
COc1ccc(NC(=O)c2ccc3c(c2)nnn3C2CCCC2)cc1Cl	none (no result: HT1080 IDH1KD tx, HT1080NT lethal)
CCCN(CCC)C(=O)CCSCCC(=O)N(CCC)CCC	KB-V1 MDR tox 18µM
O=C(CCCN1C(=O)c2cccc3cccc(c23)C1=O)N1CCN(c2ccccc2O)CC1	KB-3-1 tox inconclusive, KB-V1 MDR tox 6.5µM
CN1CCN(c2ccc(CNS(=O)(=O)c3ccccc3)cc2)CC1	KB-3-1 tox inconclusive
Cc1cccc(/C=N\NC(=O)c2ccc(Cl)cc2)c1O	KB-3-1 tox inconclusive, HT1080 IDH1KD tx 3.3µM, ATXN2 expr inh inconclusive, HT1080NT lethal inconclusive, KB-V1 MDR tox inconclusive
CCOC(=O)c1[nH]c(C)c(C(=O)OCC(=O)NC(C)c2ccc(F)cc2)c1C (stereo unspecified)	KB-3-1 tox 1.8µM, HT1080 IDH1KD tx 3.7µM, HT1080NT lethal 3.7µM (no result: ATXN2 expr inh)
COc1ccc2c(C)nc(Nc3nc(C)cc(C)n3)nc2c1	HT1080 IDH1KD tx 0.891µM, HT1080NT lethal 0.447µM, KB-V1 MDR tox inconclusive
S=C(Nc1ccc(Cl)c(Cl)c1)NC1CCN(Cc2ccccc2)CC1	KB-3-1 tox inconclusive, HT1080 IDH1KD tx 23µM, ATXN2 expr inh inconclusive, HT1080NT lethal 26µM, KB-V1 MDR tox inconclusive (no result: ATXN viability)
Cc1ccc(Cn2c(=O)n(Cc3ccco3)c(=O)c3oc4ccccc4c32)cc1	none (no result: HT1080 IDH1KD tx, HT1080NT lethal)
COc1ccc(NS(=O)(=O)c2cc(Br)cc3c2N(C(C)=O)CC3)cc1	KB-3-1 tox 4.11µM, HT1080 IDH1KD tx 11.6µM, HT1080NT lethal 18.4µM, KB-V1 MDR tox 9.2µM
CC(C)N(C(=O)Nc1ccc2nsnc2c1)C(C)C	KB-3-1 tox inconclusive, HT1080 IDH1KD tx inconclusive, ATXN2 expr inh inconclusive, HT1080NT lethal 18µM, KB-V1 MDR tox inconclusive
CCOC(=O)C1=C(O)/C(=C/c2cn(CC(=O)NCC3CCCO3)c3ccccc23)SC1=Nc1ccc(C)cc1 (stereo unspecified)	HT1080 IDH1KD tx inconclusive, ATXN2 expr inh 10µM, HT1080NT lethal inconclusive, ATXN viability inconclusive
N#C/C(=C1/SC[C@@H](c2ccc(Cl)cc2Cl)S1)n1ccnc1	ATXN2 expr inh inconclusive (no result: KB-3-1 tox, HT1080 IDH1KD tx, HT1080NT lethal, KB-V1 MDR tox)
COc1ccc(C(=O)CC(Sc2ccccc2N)c2ccc(OC)cc2)cc1 (stereo unspecified)	KB-3-1 tox 23.1µM (no result: ATXN2 expr inh)
O=C(CSc1nc2ccccc2c(=O)n1-c1ccccc1)NCc1ccco1	KB-3-1 tox inconclusive, KB-V1 MDR tox 13µM, ATXN viability inconclusive
Cc1ccc(C)c(S(=O)(=O)Nc2cc3c4c(c2)CC(=O)N4CCC3)c1	KB-3-1 tox inconclusive, KB-V1 MDR tox 12µM
Cc1ccc(-c2nc(N3CCOCC3)sc2C(=O)N2CCOCC2)cc1	none
CCCCC(=O)Nc1ccc(OCc2cc(=O)n3c(C)csc3n2)cc1	none (no result: HT1080 IDH1KD tx, HT1080NT lethal)
S=C(Nc1ccc(Oc2ccc(NC(=S)NC3CCCCC3)cc2)cc1)NC1CCCCC1	KB-3-1 tox inconclusive, KB-V1 MDR tox 16µM
Oc1ccc(Br)cc1-c1cc(-c2ccc(Cl)cc2)n[nH]1	KB-3-1 tox 18µM, HT1080 IDH1KD tx 23µM, HT1080NT lethal 23µM, KB-V1 MDR tox 10µM, ATXN viability inconclusive
Cc1nc2ccc(C(=O)N3CCC(O)(Cc4ccccc4)CC3)cn2c1N(C)C(=O)CCc1ccccc1	none
